Compound activity as filed in PubChem.
hcDAF-12 act: H. contortus DAF-12 activation, primary screen; HEK293 hcDAF-12 lit1-tk-luc reporter, luminescence; 0% DMSO, 100% Δ7-dafachronic acid; activation, % at 6.8 µM; actives 1.4% (n = 370,000); AID 652067;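 active = activation above the mean of all tested compounds plus 3 SD, cut at about 5.5% in these data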
ssDAF-12 act: S. stercoralis DAF-12 activation, primary screen; HEK293 ssDAF-12/GRIP1 lit1-tk-luc reporter, luminescence; % of 3 µM dafachronic acid response; activation, % at 6.8 µM; actives 1% (n = 370,000);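 active = activation above the mean over all tested compounds plus 3 SD, cut at about 0.9% in these data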
DAX1 StAR inh: DAX1 (NR0B1) inhibition, primary screen; HEK293T StAR-luciferase reporter, SF-1/DAX-1 repression relief; inhibition, % at 6.8 µM; actives 1.1% (n = 370,000); AID 652010;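 active = inhibition above the mean over all tested compounds plus 3 SD, cut at about 3.6% in these data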;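 also: higher inhibition means more luminescence from relief of DAX-1 repression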
hgDAF12 agonist: agonists of H. glycines DAF-12 nuclear receptor | actives 1.8% (n = 370,000) | activation, % at 6.8 µM | HEK293 GAL4-hgDAF12 UAS-luciferase reporter, agonist luminescence; normalized to butyrate control;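 active = activation above a cutoff set at the mean of all screened compounds plus 3 SD, cut at about 10% in these data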
SMARCA2 act: activators of SMARCA2 function; AID 652017; actives 1% (n = 370,000); MG213 cells, MMTV-luciferase reporter, dexamethasone, overnight; activation, % at 9.1 µM; in the data active = activation above about 7.8%
Hits are given with their value. This is a sample that favours compounds with a hit; in the whole collection about 4.2% have one here.

What do the screens show for `CCNc1cccc2c1C(=O)N(C)C2=O`?
hcDAF-12 act: inactive; ssDAF-12 act: inactive; DAX1 StAR inh: inactive; hgDAF12 agonist: inactive; SMARCA2 act: 7.8

How did O=C(/C=C/c1ccccc1)Nc1ccc(Br)cn1 do in these assays?
hcDAF-12 act: inactive; ssDAF-12 act: inactive; DAX1 StAR inh: inactive; hgDAF12 agonist: 13; SMARCA2 act: inactive

How did O=C(OCC#CCSc1nnc(-c2cccc3ccccc23)o1)c1ccc(OC(F)F)cc1 do in these assays?
hcDAF-12 act: inactive; ssDAF-12 act: inactive; hgDAF12 agonist: inactive

What do the screens show for `CCOC(=O)[C@]12CCCCC/C=C\1N(CCc1ccc(Cl)cc1)C(=O)[C@H]2CC(=O)NCC1CCCCC1`?
hcDAF-12 act: inactive; ssDAF-12 act: inactive; DAX1 StAR inh: inactive; hgDAF12 agonist: inactive; SMARCA2 act: inactive

What do the screens show for `CC1=CC(=O)C(C(C)C)=C/C1=N\OC(=O)c1cccc2nc(C)oc12`?
hcDAF-12 act: 5.7; ssDAF-12 act: inactive; DAX1 StAR inh: inactive; hgDAF12 agonist: inactive; SMARCA2 act: inactive

Results for Cc1cc(C)cc(NC(=O)N2CCCN(c3c(Cl)cncc3Cl)CC2)c1 ?
hcDAF-12 act: inactive; ssDAF-12 act: 1.8; DAX1 StAR inh: inactive; hgDAF12 agonist: inactive; SMARCA2 act: inactive

How did N=c1c2c(-c3ccccc3)c(-c3ccccc3)n(Cc3ccco3)c2ncn1Cc1ccccc1 do in these assays?
hcDAF-12 act: inactive; ssDAF-12 act: inactive; DAX1 StAR inh: inactive; hgDAF12 agonist: inactive; SMARCA2 act: inactive

Results for CSCCC(C(=O)NC(C)(C)C)n1c(-c2ccc3c(c2)OCO3)nc2ccccc21 (stereo not drawn) ?
hcDAF-12 act: inactive; ssDAF-12 act: inactive; DAX1 StAR inh: inactive; hgDAF12 agonist: inactive; SMARCA2 act: inactive

What do the screens show for `CC(=O)c1cccc(OCc2cc(C(=O)N3C[C@@H](C)O[C@@H](C)C3)no2)c1`?
hcDAF-12 act: inactive; ssDAF-12 act: inactive; DAX1 StAR inh: 4.2; hgDAF12 agonist: inactive; SMARCA2 act: inactive

Results for Cn1c(=O)oc2cc(S(=O)(=O)N3CCN(c4cccc(C(F)(F)F)c4)CC3)ccc21 ?
hcDAF-12 act: inactive; ssDAF-12 act: inactive; DAX1 StAR inh: inactive; hgDAF12 agonist: inactive; SMARCA2 act: inactive

How did Cc1ccc(Cl)cc1-c1cc(C(=O)Nc2ccc(F)cc2)[nH]n1 do in these assays?
hcDAF-12 act: inactive; ssDAF-12 act: inactive; DAX1 StAR inh: 4.1; hgDAF12 agonist: inactive; SMARCA2 act: inactive

Results for CCc1ccc2nc3sc(C(=O)O)cc3cc2c1 ?
hcDAF-12 act: 6.1; ssDAF-12 act: inactive; DAX1 StAR inh: inactive; hgDAF12 agonist: inactive; SMARCA2 act: inactive

How did COc1ccc(-n2c(O)c(C=NCc3ccccn3)c3ccccc3c2=O)c(OC)c1 do in these assays?
hcDAF-12 act: 6.1; ssDAF-12 act: inactive; DAX1 StAR inh: inactive; hgDAF12 agonist: inactive; SMARCA2 act: inactive

How did Cc1cccc([N+](=O)[O-])c1NC(=O)COC(=O)C1CCCO1 (stereo not drawn) do in these assays?
hcDAF-12 act: inactive; ssDAF-12 act: inactive; DAX1 StAR inh: inactive; hgDAF12 agonist: inactive; SMARCA2 act: inactive

Results for C[C@H]1[C@@H](OC(=O)NCc2cccc(Cl)c2)CC[C@@]23CCCN2C(=O)CCC[C@@H]13 ?
hcDAF-12 act: inactive; ssDAF-12 act: inactive; hgDAF12 agonist: inactive

Results for CC(C)CNC(=O)OCc1cn(Cc2ccc(F)cc2F)nn1 ?
hcDAF-12 act: inactive; ssDAF-12 act: inactive; DAX1 StAR inh: inactive; hgDAF12 agonist: inactive; SMARCA2 act: inactive

How did O=C(Nc1ncc(Cc2cccc(Cl)c2Cl)s1)C1CCCO1 (stereo not drawn) do in these assays?
hcDAF-12 act: inactive; ssDAF-12 act: inactive; DAX1 StAR inh: inactive; hgDAF12 agonist: inactive; SMARCA2 act: inactive

Results for Cc1cccc(C)c1NC(=O)C(CCc1ccccc1)N1CCN(C)CC1 (stereo not drawn) ?
hcDAF-12 act: inactive; ssDAF-12 act: inactive; DAX1 StAR inh: inactive; hgDAF12 agonist: inactive; SMARCA2 act: inactive

What do the screens show for `O=C(CSc1ccc(F)cc1)NC1CCCCC1`?
hcDAF-12 act: inactive; ssDAF-12 act: inactive; DAX1 StAR inh: inactive; hgDAF12 agonist: inactive; SMARCA2 act: inactive

How did CNc1nc(Nc2ccc(Br)cc2)nc(N)c1[N+](=O)[O-] do in these assays?
hcDAF-12 act: inactive; ssDAF-12 act: 1.2; DAX1 StAR inh: inactive; hgDAF12 agonist: inactive; SMARCA2 act: inactive

Results for COc1ccc(C(=O)n2cnc3ccccc32)cc1[N+](=O)[O-] ?
hcDAF-12 act: inactive; ssDAF-12 act: 1.4; DAX1 StAR inh: inactive; hgDAF12 agonist: inactive; SMARCA2 act: inactive

How did COc1ccc(CC(=O)NCC2CCN(C(=O)C(=O)c3cc4ccccc4o3)CC2)cc1 do in these assays?
hcDAF-12 act: inactive; ssDAF-12 act: inactive; DAX1 StAR inh: inactive; hgDAF12 agonist: inactive; SMARCA2 act: inactive

How did O=S(=O)(/N=C(/Nc1nc2ccccc2s1)c1ccccc1)c1ccc(F)cc1 do in these assays?
hcDAF-12 act: inactive; ssDAF-12 act: 0.9; DAX1 StAR inh: 4.4; hgDAF12 agonist: 10.7; SMARCA2 act: inactive

What do the screens show for `O=C(NCc1c(F)cccc1F)C1C2C=CC3(CN(Cc4ccccc4)C(=O)C13)O2` (stereo not drawn)?
hcDAF-12 act: inactive; ssDAF-12 act: inactive; DAX1 StAR inh: inactive; hgDAF12 agonist: inactive; SMARCA2 act: inactive

Results for COCC(=O)N/N=C\c1cccc(OC)c1OC/C=C/c1ccccc1 ?
hcDAF-12 act: inactive; ssDAF-12 act: inactive; DAX1 StAR inh: inactive; hgDAF12 agonist: inactive; SMARCA2 act: inactive

What do the screens show for `Fc1cccc(F)c1Cn1ccc2ccc(-c3ccc4ccn(Cc5c(F)cccc5F)c4c3)cc21`?
hcDAF-12 act: inactive; ssDAF-12 act: inactive; DAX1 StAR inh: inactive; hgDAF12 agonist: inactive; SMARCA2 act: inactive

Results for CC1CCCN(C(=O)CSCC(=O)Nc2nc(-c3cccs3)cs2)C1 (stereo not drawn) ?
hcDAF-12 act: 6.4; ssDAF-12 act: inactive; DAX1 StAR inh: inactive; hgDAF12 agonist: inactive; SMARCA2 act: inactive

How did Cc1ccc(Cl)cc1NC1=C/C(=N\S(=O)(=O)c2cccs2)c2ccccc2C1=O do in these assays?
hcDAF-12 act: inactive; ssDAF-12 act: 1.0; DAX1 StAR inh: inactive; hgDAF12 agonist: inactive; SMARCA2 act: inactive

What do the screens show for `CCOc1ccccc1CNCc1ccc(C(=O)O)cc1`?
hcDAF-12 act: inactive; ssDAF-12 act: inactive; DAX1 StAR inh: inactive; hgDAF12 agonist: inactive; SMARCA2 act: inactive

Results for CC(=O)NC(CC(=O)OCC(=O)c1cc(C)ccc1C)c1ccccc1 (stereo not drawn) ?
hcDAF-12 act: inactive; ssDAF-12 act: inactive; DAX1 StAR inh: 4.3; hgDAF12 agonist: inactive; SMARCA2 act: inactive

How did COc1ccc(/C(N)=N/OC(=O)c2ccc3c(c2)OCO3)cc1 do in these assays?
hcDAF-12 act: 6.0; ssDAF-12 act: inactive; DAX1 StAR inh: inactive; hgDAF12 agonist: inactive; SMARCA2 act: inactive

How did C[C@H](CO)N1C[C@H](C)[C@@H](CN(C)C(=O)Nc2ccc(F)cc2)OCc2cn(nn2)CCCC1=O do in these assays?
hcDAF-12 act: inactive; ssDAF-12 act: inactive; DAX1 StAR inh: inactive; hgDAF12 agonist: inactive; SMARCA2 act: inactive
